PubChem BioAssay (NCI)
This is part of a sample that, as a whole, favours compounds with a hit. Of some 83,000 tested, about 20% had one in any assay.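 Percent growth is the endpoint: 0 to 100 indicates growth inhibition (40 means 60% inhibition), 0 means no net growth, and negative values indicate cell death.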 Activity calls are given as the source filed them. Rule for the calls: active = growth percent below 10; inactive = the rest.

System: HL-60(TB) leukemia
Assay: NCI-60 one-dose screen, 48 h (100 = growth as untreated, 0 = no growth, -100 = all killed)
Details: 10 µM unless noted

Structure (SMILES) | growth
CC(C)C1=C[C@@]23CC[C@H]4[C@](C)(COCCC#N)CCC[C@]4(C)[C@H]2C[C@@H]1[C@@H]1[C@H]3[C@@H](OCCC#N)CC[C@@H]1OCCC#N | -42.7% (active)
COc1cnc2c(c1)C(=O)c1c-2n(CCCN2CCC(N)CC2)c(=O)c2cc([N+](=O)[O-])ccc12 | 44.3% (inactive)
Nc1ccc(C2=NN(C(=O)c3cc(-c4ccc(Cl)cc4)nc4ccccc34)C(c3ccccc3)C2)cc1 (centres undefined) | -6.07% (active)
Cc1nccc2c3ccc(OCc4cn(-c5ccc(Cl)cc5)nn4)cc3n(CCCc3ccccc3)c12 | -64.9% (active)
